# Measured values reported in PubChem BioAssay AID489042 (NMMLSC, 2010).
# Values without a mark were called inactive. Active and inactive are the calls of the source. Rule as the data show it: active = inhibition score above about 11; inactive = the rest.
# Experiment: yeast proliferation inhibition, dose response, BY4741, OD595, 24 h (AID 489042)
# Settings: S. cerevisiae BY4741 growth, flow cytometer event count, 7 d (AID 449753), hits give high values
row,SMILES,inhibition score
1,CNc1ccc2nc3ccccc3[n+](C)c2c1,0
2,OCC[n+]1c2ccccc2nc2ccc(N3CCOCC3)cc21,0
3,C[C@]12CCC3C(CC[C@H]4C[C@@H](O)CC[C@]34C)[C@H]1CC[C@H]2O (stereo not given in full),0
4,Oc1cccc2nc3ccccc3nc12,0
5,Nc1cc2nc3ccccc3nc2cc1N,0
6,Cn1c(O)c(C(=Nc2ccc(F)cc2)c2ccccc2Cl)c(=O)n(C)c1=O,0
7,C=C1C(O)[C@@H]2O[C@]3(CC[C@H](/C=C/C(C)[C@@H]4CC(C)=CC5(O[C@H](C[C@@](C)(O)C(=O)O)CCC5O)O4)O3)CC[C@H]2O[C@@H]1C(O)CC(C)[C@H]1OC2(CCCCO2)CCC1C (stereo not given in full),11 (active)
8,C#C[C@]1(O)[C@H](O)CC2C3CC[C@H]4C[C@@H](O)CC[C@]4(C)C3CC[C@@]21C (stereo not given in full),0
9,C[C@]12CCC3C(CC[C@H]4C[C@H](O)CC[C@]34C)C1C[C@@H](CCCCl)[C@@H]2O (stereo not given in full),0
10,CC(=O)O[C@H]1CCC2C3CC[C@H]4[C@@H](O)[C@H](O)CC[C@]4(C)C3CC[C@@]21C (stereo not given in full),0
11,O=c1[nH]c(O)c(C=Nc2ccc(F)c(Cl)c2)c(=O)[nH]1,0
12,C[n+]1c2ccccc2nc2ccc(NCCO)cc21,0
13,C[C@]12CCC3C(CC[C@H]4C[C@H](O)CC[C@]34C)C1CCC2=O (stereo not given in full),0
14,C[C@]12CCC3C(CC[C@H]4C[C@@H](O)CC[C@]34C)C1CC[C@@H]2OC(=O)[C@H](N)CCCCN (stereo not given in full),0
15,Cn1c(=O)[nH]c2nncnc2c1=O,0
